The campaign covered roughly 340,000 compounds. About 2,800 (0.82%) were called active.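 The calls were made as follows: active = B-score under library mean minus 4 SD, starting fluorescence ratio at most library mean plus 5 SD; inactive = the rest.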 What follows is part of a selection rich in actives, with near analogues and random picks from the rest.

For the assay, the target named is Potassium channel subfamily K member 3 (Homo sapiens) (UniProt O14649). In words: human KCNK3 channel inhibitors, primary screen, CHO cells, FluxOR thallium flux, B-score (AID 602410).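 As to B-score: more negative B-score means stronger inhibition of thallium flux through KCNK3.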 Particulars: FluxOR fluorescence, at 10 µM; active compounds read low.
Sequence of Potassium channel subfamily K member 3 (Homo sapiens) (O14649 whole entry, looked up): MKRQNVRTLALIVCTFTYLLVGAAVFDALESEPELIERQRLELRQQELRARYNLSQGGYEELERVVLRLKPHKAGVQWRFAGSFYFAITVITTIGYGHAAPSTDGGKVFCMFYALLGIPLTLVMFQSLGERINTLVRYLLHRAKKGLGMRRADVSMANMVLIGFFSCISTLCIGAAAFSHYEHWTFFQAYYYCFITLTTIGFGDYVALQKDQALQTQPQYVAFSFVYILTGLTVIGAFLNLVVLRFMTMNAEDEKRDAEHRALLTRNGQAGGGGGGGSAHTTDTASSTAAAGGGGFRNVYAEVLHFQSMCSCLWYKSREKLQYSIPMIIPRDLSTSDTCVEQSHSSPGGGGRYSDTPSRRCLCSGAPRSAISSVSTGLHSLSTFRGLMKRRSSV
For the compound `COc1cccc(COC(=O)C2CCN(S(=O)(=O)c3ccc(Cl)cc3)CC2)c1OC`, the B-score result was “inactive”. The entry for `Cc1onc(-c2ccccc2)c1C(=O)N=C(N)c1ccc(Cl)cc1` is “inactive”; for `CCN(CC(=O)Nc1cc(Cl)ccc1C)C(=O)Cn1c(=O)cnc2ccccc21` it is “inactive”; for `CC(NCc1cccs1)C(=O)Nc1cc(Cl)cc(Cl)c1` (stereo not drawn) it is -9.85 (active). For the compound `CCN(c1ccccc1)S(=O)(=O)c1ccc(OCC(=O)N2CCCC2)cc1`, the B-score entry is “inactive”.

As to `COc1ccc(Cl)cc1C=CC=Nc1ccc(S(N)(=O)=O)cc1`, the B-score entry is “inactive”. In the case of `Cc1nc(NC(CC(C)C)C(=O)O)c2nc(C)oc2n1` (stereo not drawn) it was “inactive”. The entry for `COc1ccccc1CNC(=O)COc1ccc(C)nc1[N+](=O)[O-]` is “inactive”; for `COc1ccc(NC(=O)c2sccc2SCC#N)cc1` it is “inactive”. The figure for `N#Cc1nc(Cc2cccc3ccccc23)oc1NCc1ccc2c(c1)OCO2` is -13.5 (active); for `COc1ccc(C(F)(F)F)cc1N/C=C\c1nnnn1-c1ccc(C)cc1` it is “inactive”.

With `CC(c1ccccn1)N(CCN(C)C)C(=S)Nc1ccccc1F` (stereo not drawn), the B-score result was “inactive”. In the case of `CC(C)CCNC(=O)CN(C(=O)Cn1nnc(-c2ccc(F)cc2)n1)C1CCCC1` it was “inactive”; in that of `COc1cccc(C(=O)NCCSc2ccc(Br)cc2)c1`, -8.94 (active). The entry for `CC1CCc2sc(C(=O)NCC(c3ccco3)N3CCCCC3)cc2C1` (stereo not drawn) is “inactive”; for `COc1ccccc1C(=O)Nc1ccccc1C(=O)Nc1ccccc1` it is “inactive”.

With `NC(=S)Nc1c(Cl)cccc1Cl`, the B-score result was “inactive”. In the case of `CCc1ccc(C(CNc2nc(C(F)(F)F)nc3ccccc23)N(C)C)cc1` (stereo not drawn) it was “inactive”; in that of `COc1ccc(N2CCN(C3CCCCC3NS(=O)(=O)c3ccccc3)CC2)cc1` (stereo not drawn), “inactive”; in that of `O=C(NCc1ccccc1)C1=C[C@@H](c2ccc(C(F)(F)F)cc2)C[C@@H](OCc2ccc(CO)cc2)O1`, “inactive”. In the case of `Cc1cccc(NC(=O)c2sc3nc4c(c(-c5ccco5)c3c2N)CCC4)c1` it was -11.4 (active); in that of `CC1CC(C)CN(C(=O)CSc2ccsc2[N+](=O)[O-])C1` (stereo not drawn), “inactive”; in that of `CN(C)CCN(C(=O)C1=COCCO1)c1nc2ccc(Cl)cc2s1`, “inactive”.

For the origin of these results see PubChem BioAssay AID602410 (Johns Hopkins Ion Channel Center, 2012).
